Measurements published in PubChem BioAssay (NCI).
The panel holds about 83,000 compounds, 20% with a hit somewhere; the sample as a whole holds those more often.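 Interpretation: 100, growth as untreated; towards 0, rising growth inhibition; 0, no net growth; 0 to -100, cell death. Compounds scoring below 10 were considered active.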 A number with no mark means an inactive call. Activity calls are given as the source filed them.

Legend:
Assay in all cases: NCI-60 one-dose screen, 48 h (100 = growth as untreated, 0 = no growth, -100 = all killed)
Details in all cases: 10 µM unless noted
[1] = tested on: NCI-H23 lung
[2] = tested on: NCI-H226 lung
[3] = tested on: NCI-H322M lung
[4] = tested on: HOP-62 NSCLC
[5] = tested on: NCI-H460 lung
[6] = tested on: HOP-92 NSCLC
[7] = tested on: NCI-H522 lung
[8] = tested on: A549/ATCC NSCLC
[9] = tested on: 786-0 renal
[10] = tested on: COLO 205 colon
[11] = tested on: DU-145 prostate
[12] = tested on: K-562 leukemia
[13] = tested on: MALME-3M melanoma
[14] = tested on: MDA-MB-231 breast
[15] = tested on: RXF 393 renal
[16] = tested on: SF-268 CNS
[17] = tested on: SF-295 CNS
[18] = tested on: SF-539 CNS
[19] = tested on: UACC-257 melanoma
[20] = tested on: M14 melanoma

SMILES	growth [1]	growth [2]	growth [3]	growth [4]	growth [5]	growth [6]	growth [7]	growth [8]	growth [9]	growth [10]	growth [11]	growth [12]	growth [13]	growth [14]	growth [15]	growth [16]	growth [17]	growth [18]	growth [19]	growth [20]
CS(=O)(=O)Nc1cncc(-c2ccc3ncnc(Nc4ccc(F)c(Cl)c4)c3c2)c1	33.1%	55.7%	10.5%	40.1%	61.9%	-4.23% (active)	8.87% (active)	43.1%	62%	32.5%	36.5%	35.3%	44.1%	54.6%	24.9%	41.5%	44.5%	32.5%	35.2%	52.5%
CCN(CC)CCCC(C)Nc1ccc2cc(OC)ccc2n1 (stereo not given)	107%	107%	94.7%	91.4%	108%	91.5%	99.1%	85.4%	98.9%	107%	99.9%	131%	114%	104%	112%	91.2%	97.4%	100%	94.7%	99.3%
O=C1NC(=Nc2ccc(O)cc2)S/C1=C\c1cccs1	47.4%	57.4%	35.3%	46.7%	3.62% (active)	-7.99% (active)	15.5%	35.4%	20.2%	105%	44.6%	14.7%	68.8%	57.9%	41.2%	50%	34.8%	16.7%	70.5%	34.8%
O=C(Cn1nnc([N+](=O)[O-])n1)c1ccccc1	96.5%	112%	101%	94.8%	93.2%	63.6%	86.9%	87%	102%	100%	99.4%	83.3%	92.7%	71.5%	91.8%	83.1%	58%	93.3%	90.9%	71.5%
Cc1c2cnccc2c(C)c2c1c1cc(C3OCCCO3)ccc1n2C	-31.9% (active)	-4.43% (active)	-2.25% (active)	-13% (active)	0.184% (active)	-10.5% (active)	-41.6% (active)	2.33% (active)	11.8%	-17.6% (active)	3.92% (active)	3.75% (active)	-62.9% (active)	-26.1% (active)	-78.9% (active)	1.29% (active)	0.404% (active)	-55.1% (active)	-25.8% (active)	-79.8% (active)
CCOC(=O)c1c(C)c2c(n1C)CSc1cc(S(=O)(=O)c3ccccc3)c(=O)[nH]c1-2	21.7% [100 µM]	24.3% [100 µM]	28.1% [100 µM]	57.5% [100 µM]	9.02% [100 µM] (active)	8.76% [100 µM] (active)	32% [100 µM]	32.1% [100 µM]	31.4% [100 µM]	-27.7% [100 µM] (active)	25.8% [100 µM]	31% [100 µM]	73.2% [100 µM]	31.1% [100 µM]	44.3% [100 µM]	40.5% [100 µM]	27.2% [100 µM]	28.9% [100 µM]	41.9% [100 µM]	23.7% [100 µM]
COc1ccc(C(C)=O)cc1S(N)(=O)=O	98.2%	101%	97.1%	112%	104%	92%	75.6%	88%	89.4%	115%	106%	104%	99.3%	103%	102%	101%	94.6%	104%	91.9%	95%
CCOC(=O)c1c(-c2ccc(Cl)cc2)c(C#N)c2c(C#N)c(N)nn2c1N	85.9%	87.4%	83.4%	74.9%	77.3%	63.1%	37.4%	51.3%	82.6%	69.8%	74.9%	15.4%	72.9%	75.7%	77%	77.3%	57.2%	71.6%	60.3%	75.5%
